Measured values published in PubChem BioAssay (Tox21).
“And” between values parts separate entries of the source, which are not always exact repeats. Equal entries are not always repeated. Results filed as inconclusive are left out. Where a call stands in place of a potency, no number is given. The source made the active and inactive calls. Unless noted, the call rests on the fitted dose curve; in most records, active means well fitted curve in the direction sought with a large enough effect in the repeat runs; inconclusive means weak or mixed curves; inactive means no such curve, though single readings can be large; an effect the other way counts as inactive or inconclusive.

How the values were obtained:
[1] = qHTS assay to identify small molecule antagonists of the estrogen receptor alpha (ER-alpha) signaling pathway using the BG1 cell line in the presence of 0.1 nM 17-beta-estradiol - cell viability counter screen (AID 1259241); further: nearly all actives have a fitted effect of over 40% in size; further: potency means the concentration at half of the fitted maximal effect
Outline: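 VM7Luc4E2 cells (endogenous full-length ER-alpha, 4xERE-luciferase), cultured 5 days in charcoal-stripped serum, exposed to compounds with 0.1 nM 17beta-estradiol (final) for 22 hr at 37C. Viability read in same wells as live-cell protease fluorescence after 30 min.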

[2] = qHTS assay to identify small molecule antagonists of the androgen receptor (AR) signaling pathway using the MDA cell line in the presence of 0.5 nM R1881 - cell viability counter screen (AID 1259242); further: nearly all actives have a fitted effect of over 45% in size; further: potency means the concentration at half of the fitted maximal effect
Outline: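 Live-cell protease fluorescence, CellTiter-Fluor, 30 min at 37C. Cells: MDA-kb2, 3,000/well, preincubated 5 hr. Compounds plus 0.5 nM R1881 final, 16 hr, 37C, 0% CO2.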

[3] = target: Estrogen receptor (Homo sapiens) (UniProt P03372); assay: qHTS assay to identify small molecule antagonists of the estrogen receptor alpha (ER-alpha) signaling pathway using the BG1 cell line in the presence of 0.1 nM 17-beta-estradiol (AID 1259244); further: nearly all actives have a fitted effect of over 50% in size; further: potency means the concentration at half of the fitted maximal effect
Chain of Estrogen receptor (Homo sapiens) (P03372 whole entry, looked up): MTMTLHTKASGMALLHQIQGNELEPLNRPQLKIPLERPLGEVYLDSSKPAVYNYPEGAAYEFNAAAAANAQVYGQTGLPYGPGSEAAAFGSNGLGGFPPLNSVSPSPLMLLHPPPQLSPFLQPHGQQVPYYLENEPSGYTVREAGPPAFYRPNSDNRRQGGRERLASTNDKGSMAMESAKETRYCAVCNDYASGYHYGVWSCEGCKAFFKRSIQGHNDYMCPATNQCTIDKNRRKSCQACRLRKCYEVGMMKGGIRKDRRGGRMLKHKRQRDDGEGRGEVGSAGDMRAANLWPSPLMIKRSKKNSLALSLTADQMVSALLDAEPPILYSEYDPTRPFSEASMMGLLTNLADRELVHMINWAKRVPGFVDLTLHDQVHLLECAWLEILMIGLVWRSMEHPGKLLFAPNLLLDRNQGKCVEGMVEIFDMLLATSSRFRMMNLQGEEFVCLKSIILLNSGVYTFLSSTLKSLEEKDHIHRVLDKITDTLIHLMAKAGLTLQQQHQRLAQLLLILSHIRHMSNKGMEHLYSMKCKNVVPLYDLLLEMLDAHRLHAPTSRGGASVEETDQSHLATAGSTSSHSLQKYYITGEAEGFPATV
Outline: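 Luminescence after ONE-Glo (30 min, room temperature) measured ERE-luciferase activity in VM7Luc4E2 cells treated 22 h with compound and 0.1 nM final 17beta-estradiol as stimulator.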

[4] = qHTS assay to identify small molecule HDAC inhibitors (AID 1259364); further: potency means the concentration at half of the fitted maximal effect;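 further: wild-type HCT-116 cells with endogenous class I/II HDAC activity; nearly all actives have a fitted effect of over 45% in size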
Outline: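 HCT-116 (wild type), 1,500 cells/well, overnight; compound 2 hr 37C 5% CO2; HDAC-Glo I/II reagent 30 min RT; luminescence readout.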

[5] = qHTS assay to identify small molecule HDAC inhibitors - cell viability counter screen (AID 1259365); further: nearly all actives have a fitted effect of over 50% in size; further: potency means the concentration at half of the fitted maximal effect
Outline: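 Wild-type HCT-116 cells, 1,500/well, cultured overnight, then compound-treated 2 h at 37 C. Viability measured as ATP luminescence with CellTiter-Glo after 30 min at room temperature.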

[6] = qHTS assay to identify small molecule agonists of the sonic hedgehog signaling (Shh) pathway - cell viability counter screen (AID 1259366); further: nearly all actives have a fitted effect of over 50% in size; further: potency means the concentration at half of the fitted maximal effect
Outline: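 NIH/3T3-derived Gli1-Luc reporter cells, 2,000 per well, received compound after 4 h and were treated about 23 h at 37C. Viability measured in the same wells by CellTiter-Fluor fluorescence after 1 h.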

[7] = qHTS assay to identify small molecule antagonists of the sonic hedgehog signaling (Shh) pathway - cell viability counter screen (AID 1259367); further: nearly all actives have a fitted effect of over 55% in size; further: potency means the concentration at half of the fitted maximal effect
Outline: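 Conditioned medium drove Shh signaling in 3T3 Gli1-Luc cells exposed to compounds at 37C and 5% CO2. Viability was determined from CellTiter-Fluor fluorescence, with reagent incubated 1 hr after 23 hr of treatment.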

[8] = qHTS assay to identify small molecule agonists of the sonic hedgehog signaling (Shh) pathway (AID 1259368; calls by dose curve;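 further: NIH/3T3-derived 3T3Gli1-Luc cells carrying a stable Gli1-driven firefly luciferase reporter; series mostly up to about 92 µM; nearly all actives have a fitted effect of over 15% in size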)
Outline: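 Read-out: firefly luciferase luminescence from a Gli1 response element reporter stably integrated in NIH/3T3-derived 3T3Gli1-Luc cells, measured 30 min at room temperature after reagent addition. Compound exposure lasted 24 hr at 37 C, 5% CO2.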

[9] = qHTS assay to identify small molecule phospholipidosis (PLD) inducers (AID 1259344; active means well fitted curve in the direction sought with a large enough effect; an effect the other way counts as inactive or inconclusive)
Outline: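 After 4 h attachment on collagen I, HepG2 cells were dosed with compound alongside LipidTOX Red, kept 24 h at 37 C, fixed, and imaged for lamellar phospholipid pits.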

Row | Compound | Potency [1] | Potency [2] | Potency [3] | Potency [4] | Potency [5] | Potency [6] | Potency [7] | Potency [8] | outcome [9]
1 | O=c1c2ccccc2c(=O)c2c1cc(Cl)c1[nH]c3c([nH]c12)c(Cl)cc1c(=O)c2ccccc2c(=O)c13 | inactive | inactive | inactive | inactive | inactive | inactive | inactive | inactive | –
2 | CN1C2CCC(C)(C)C1CC(OC(=O)C(O)(c1cccs1)c1cccs1)C2 (stereo not drawn) | inactive | inactive | inactive | inactive | inactive | – | inactive | inactive | –
3 | CNC(=O)Oc1cc(C)cc(C(C)C)c1 | inactive | inactive | inactive | inactive | inactive | inactive | inactive | inactive | –
4 | O=P(Cl)(Cl)Cl | inactive | inactive | inactive | inactive | inactive | inactive | inactive | inactive | –
5 | CC(C)Br | inactive | inactive | inactive | inactive | inactive | inactive | inactive | inactive | –
6 | COc1cnc(OC)n2nc(NS(=O)(=O)c3c(OCC(F)F)cccc3C(F)(F)F)nc12 | inactive | inactive | inactive | inactive | inactive | inactive | inactive | inactive | –
7 | CC(Cc1ccc(OCC(=O)O)cc1)NCC(O)c1csc(C(F)(F)F)n1 (stereo not drawn) | inactive | inactive | inactive | inactive | – | 6110 nM (active) | 3860 nM (active) | inactive | –
8 | O=C(Cl)c1ccccc1F | inactive | inactive | inactive | inactive | inactive | inactive | inactive | inactive | –
9 | CC[N+]1(CC)CCC(OC(=O)C(O)(c2ccccc2)c2ccccc2)C1 (stereo not drawn) | inactive | inactive | inactive | inactive | inactive | – | inactive | inactive | –
10 | Cc1cnc2c(C(=O)O)c(Cl)ccc2c1 | inactive | inactive | inactive | inactive | inactive | inactive | inactive | inactive | –
11 | Nc1nc(N)nc(Cl)n1 | inactive | inactive | inactive | inactive | inactive | inactive | inactive | inactive | –
12 | CCO/N=C(\CC)C1=C(O)CC(c2c(C)cc(C)cc2C)CC1=O (stereo not drawn) | inactive | inactive | inactive | inactive | inactive | inactive | inactive | inactive | –
13 | CC(C)N(C(=O)SC/C(Cl)=C/Cl)C(C)C | inactive | inactive | inactive | inactive | – | – | inactive | inactive | –
14 | OCC(Br)CBr (stereo not drawn) | inactive | inactive | inactive | inactive | inactive | – | inactive | inactive | –
15 | Cc1ccc2cc3c(ccc4ccccc43)c3c2c1CC3 | inactive | inactive | 546 nM (active) | inactive | inactive | inactive | inactive | inactive | –
16 | CC(O)C(=O)[O][Hg][c]1ccccc1 (stereo not drawn) | 12200 nM (active) | 6110 nM (active) | 8630 nM (active) | 4.33 µM (active) | 4330 nM (active) | 969 nM (active) | 1220 nM (active) | inactive | –
17 | C=Cc1cccc(CCl)c1 | inactive | inactive | inactive | inactive | inactive | inactive | inactive | inactive | –
18 | CCCCN(CCCC)C(=S)S | inactive | inactive | inactive | inactive | inactive | – | – | inactive | –
19 | CCC[CH2][Sn]([CH2]CCC)([O]C(C)=O)[O]C(C)=O | 692 nM (active) | 347 nM (active) | 617 nM (active) | inactive | inactive | 6170 nM (active) | 27600 nM (active) | inactive | –
20 | CCCCc1ccccc1 | inactive | inactive | inactive | inactive | inactive | – | inactive | inactive | –
21 | Cc1c([N+](=O)[O-])c(C)c([N+](=O)[O-])c(C(C)(C)C)c1[N+](=O)[O-] | inactive | inactive | inactive | inactive | inactive | inactive | inactive | inactive | –
22 | CNC(=O)/C=C(\C)OP(=O)(OC)OC | inactive | inactive | inactive | inactive | inactive | – | inactive | inactive | –
23 | CN1[C@@H]2CC[C@H]1CC(O)C2 (stereo partly drawn) | inactive | inactive | inactive | inactive | inactive | – | inactive | inactive | –
24 | COP(=S)(OC)Oc1ccc([N+](=O)[O-])c(C)c1 | inactive | inactive | inactive | inactive | inactive | inactive | – | inactive | –
25 | c1ccc(N=NNc2ccccc2)cc1 | inactive | inactive | inactive | 15.9 µM (active) and 24.3 µM (active) | inactive | inactive | inactive | inactive | –
26 | C=CC(=C)C | inactive | inactive | inactive | inactive | inactive | inactive | inactive | inactive | –
27 | ClSC(Cl)(Cl)Cl | inactive | inactive | inactive | inactive | inactive | – | inactive | inactive | –
28 | CC(C)C(Nc1ccc(C(F)(F)F)cc1Cl)C(=O)OC(C#N)c1cccc(Oc2ccccc2)c1 (stereo not drawn) | inactive | inactive | – | inactive | inactive | inactive | inactive | – | –

Row | Compound | Potency [1] | Potency [2] | Potency [3] | Potency [4] | Potency [5] | Potency [6] | Potency [7] | Potency [8] | outcome [9]
29 | O=[N+]([O-])c1cccc2cccc([N+](=O)[O-])c12 | inactive | inactive | – | inactive | inactive | inactive | inactive | inactive | –
30 | CC(Cc1ccc(O)cc1)NCC(O)c1cc(O)cc(O)c1 (stereo not drawn) | inactive | inactive | – | inactive | inactive | 8410 nM (active) | 10600 nM (active) | inactive | inactive
31 | CN1C(=O)[C@@H](NC(=O)c2cc3ccccc3[nH]2)N=C(c2ccccc2)c2ccccc21 | inactive | inactive | – | inactive | inactive | inactive | inactive | inactive | inactive
32 | CCCCn1cc[n+](C)c1 (tested in a mixture with another compound) | inactive | inactive | – | inactive | inactive | inactive | inactive | inactive | –
33 | C#CCC1=C(C)C(OC(=O)C2C(C=C(C)C)C2(C)C)CC1=O (stereo not drawn) | inactive | inactive | – | inactive | inactive | inactive | – | inactive | –
34 | CCCCC(CC)COC(=O)OOC(C)(C)C (stereo not drawn) | inactive | inactive | – | inactive | inactive | inactive | inactive | inactive | –
35 | CN(C)CCc1c[nH]c2ccccc12 | inactive | inactive | – | inactive | inactive | inactive | – | inactive | inactive
36 | COc1ccc2[nH]cc(CCN(C(C)C)C(C)C)c2c1 | inactive | inactive | – | inactive | inactive | inactive | inactive | inactive | inactive
37 | C[C@]12Cc3cn[nH]c3C[C@@H]1CC[C@@H]1[C@@H]2CC[C@@]2(C)[C@H]1CC[C@]2(C)O | inactive | inactive | – | inactive | inactive | inactive | – | inactive | –
38 | CC(C)[C@@H](Nc1ccc(C(F)(F)F)cc1Cl)C(=O)OC(C#N)c1cccc(Oc2ccccc2)c1 (stereo partly drawn) | inactive | inactive | – | inactive | inactive | inactive | inactive | inactive | –
39 | CC(C)c1c(CN(C)C(C)Cc2ccccc2)n(C)n(-c2ccccc2)c1=O (stereo not drawn) | inactive | inactive | – | inactive | inactive | inactive | inactive | inactive | inactive
40 | O=[N+]([O-])[O-].[Tl+] | inactive | inactive | – | inactive | inactive | inactive | inactive | inactive | –
41 | CC(=O)[O-].CC(=O)[O-].CC(=O)[O-].[Cr+3] | inactive | inactive | – | inactive | inactive | inactive | – | inactive | –
42 | CCc1cccc(C)c1N(C(=O)CCl)[C@@H](C)COC | inactive | inactive | – | inactive | inactive | inactive | inactive | inactive | –
43 | CCCC[N+]1(C)CCCC1 (tested in a mixture with another compound) | inactive | inactive | – | inactive | inactive | inactive | inactive | inactive | –
44 | C=C(C)C(=O)[O][Sn]([CH2]CCC)([CH2]CCC)[CH2]CCC | 770 nM (active) | 545 nM (active) | 486 nM (active) | inactive | – | – | 486 nM (active) | inactive | –
45 | CSC(=O)c1c(C(F)F)nc(C(F)(F)F)c(C(=O)SC)c1CC(C)C | inactive | inactive | – | inactive | inactive | inactive | inactive | inactive | –
46 | Nc1ccccc1-c1ccccc1 | inactive | inactive | inactive | – | inactive | – | inactive | inactive | –
47 | Clc1ccc(C(Cl)(Cl)Cl)cc1Cl | inactive | inactive | – | 15 µM (active) | inactive | inactive | inactive | inactive | –
48 | CCOP(=S)(OCC)SC(CCl)N1C(=O)c2ccccc2C1=O (stereo not drawn) | inactive | inactive | – | inactive | inactive | inactive | inactive | inactive | –
49 | COc1ccc2c3c1O[C@H]1[C@H](O)CC[C@H]4[C@@H](C2)N(C)CC[C@@]341 | inactive | inactive | – | inactive | inactive | inactive | inactive | inactive | inactive
50 | COC(=O)c1cc(Oc2ccc(Cl)cc2Cl)ccc1[N+](=O)[O-] | inactive | inactive | – | inactive | inactive | inactive | inactive | inactive | –
51 | CNC(C)(C)Cc1ccccc1 | inactive | inactive | – | inactive | inactive | inactive | inactive | inactive | inactive
52 | CCC(C)Br (stereo not drawn) | inactive | inactive | – | inactive | inactive | inactive | inactive | inactive | –
53 | O=[N+]([O-])c1ccccc1-c1ccccc1 | inactive | inactive | – | inactive | inactive | inactive | inactive | inactive | –
54 | BrCC(Br)(Br)Br | inactive | inactive | – | inactive | inactive | inactive | inactive | inactive | –
55 | [F][Sn]([c]1ccccc1)([c]1ccccc1)[c]1ccccc1 | 24300 nM (active) | 2170 nM (active) | 2730 nM (active) | – | – | 96.9 nM (active) | 154 nM (active) | inactive | –
